Mdm2 MdmX PPI: inhibitors of human Mdm2-MdmX association, primary screen, cell-based, luminescence, split luciferase, SaOS-2, uHTS; SaOS-2 split-luciferase Mdm2/MdmX complementation; inhibition, % at 8 µM; hit rate 3% among 330,000; AID 485346, 2010;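 active = inhibition of at least 50% at 8 µM in the primary screen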
Shn3 3UTR inh: reduction of Shn3 3'UTR firefly luciferase signal, primary screen, Schnurri-3 inhibitor project, cell-based, Clone20 osteoblasts, set 2; Clone20 osteoblast Shn3 3'UTR firefly luciferase, 24 h; inhibition, % at 12.5 µM; hit rate 0.52% among 360,000;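 active = mean inhibition of at least 75% with every replicate also reaching 75%; inconclusive = mean inhibition at least 75% but some replicate below; inactive = mean inhibition below 75%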;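 note: 0% = median of neutral control wells and 100% = pilot-screen positive control compound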
CSC inhib: cancer stem cell viability inhibitors, primary screen, luminescence | cancer stem cell-like cells viability | inhibition, % at 7.5 µM | hit rate 1.1% among 300,000 | AID 2717, 2010; in the data active = inhibition above about 75%; inconclusive = no clear call, values can overlap the other calls; tested in HMLE shEcad cells
Gli-Sufu block: Gli-Sufu pathway antagonists, primary screen, luciferase luminescence, Sufu-KO-LIGHT cells, uHTS | inhibition, % at 5 µM | Sufu-KO-LIGHT fibroblasts, Gli luciferase reporter luminescence | hit rate 0.74% among 340,000;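 active = inhibition above about 55%, limit read from the data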;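 note: 0% = DMSO-treated cells and 100% = wells with medium but no cells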
Beta cell apopt: inhibitors of cytokine-induced beta cell apoptosis, primary screen, luminescence; INS-1E cytokine-induced death, ATP luminescence, 48 h; percent of positive-control rescue, neutral wells zero; protection from apoptosis, % (test concentration not listed); hit rate 0.8% among 300,000;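 active = Every replicate reaches about 75%, or at least half do and their mean reaches it too, limit read from the data; inconclusive = At least half of replicates reach the limit but their mean does not; inactive = Under half of replicates reach the limit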;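 note: 0% = cytokine-treated negative control wells and 100% = positive control rescue; higher means more ATP so stronger rescue from cytokine killing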
PAX8 inh HTS: inhibitors of PAX8-driven TPO luciferase reporter, primary screen, RMG-I cells, single concentration. SteadyGlo, 24 h. inhibition, % at 12.6 µM. hit rate 1.2% among 360,000. AID 652154, 2013;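 active = mean replicate inhibition at least 60% with every replicate also reaching 60%; inconclusive = only one of the two criteria is met; inactive = mean below 60% and not all replicates reaching 60%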;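 note: luciferase light reporting Pax8 driven TPO promoter activity; plate controls were median of neutral control wells for no effect and mitoxantrone controls for full effect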
Starred values were filed as active, the others as inactive; ? = inconclusive; / = not tested or not shown; + = active, no number. This is a sample that favours compounds with a hit; in the whole collection about 4% have one here.

SMILES	Mdm2 MdmX PPI	Shn3 3UTR inh	CSC inhib	Gli-Sufu block	Beta cell apopt	PAX8 inh HTS
C/C(=N\N1C(=O)c2ccccc2NC1c1ccco1)c1ccccc1O (stereo not drawn)	-13	1	-5	10	99*	-10
O=C(Nc1cccnc1)Nc1cccc(F)c1	24	3	2	-12	-4	-19
Cc1ccc(C)c(Cc2c(C)nc3c(C(=O)NCc4ccc5c(c4)OCO5)cnn3c2C)c1	10	/	78*	/	11	/
O=C(Nc1nc(-c2ccccc2)cs1)C1COc2ccccc2O1 (stereo not drawn)	-7	-11	-8	-16	-3	/
O=C1C2C3C=CC(CC3)C2C(=O)N1c1ccc(Br)cc1 (stereo not drawn)	/	-2	/	/	/	-7
CCCN1[C@@H]2c3ccc(-c4ccncc4)c(=O)n3C[C@@H]2[C@@H](CO)[C@@H]1C(=O)NCCCN1CCOCC1	/	/	/	/	/	-11
CC1=C(CO)C(=O)OC([C@@H](C)C2CC[C@H]3C4C[C@H]5O[C@]56[C@@H](O)C=CC(=O)[C@]6(C)C4CC[C@]23C)C1 (stereo partly drawn)	/	98*	99*	16	109*	/
Cc1ccc(S(=O)(=O)N(C)c2ccc(OCc3cccc(C)c3)cc2)cc1	34	3	77*	-8	-2	-4
Cc1ccc(NC(=O)c2cc(-c3cccc(O)c3)on2)cc1C	-117	-48	80*	-36	2	-191
CCN1CCN(Cc2ccc(NC(=O)c3ccc(C)c(NC(=O)c4cncc(-c5cccs5)c4)c3)cc2C(F)(F)F)CC1	/	88*	/	72*	/	/
C[C@H](CO)N1C[C@H](C)[C@H](CN(C)C(=O)Cc2ccccc2)OCc2cn(nn2)CCCC1=O	/	/	/	/	/	-3
C[C@H](CO)N1C[C@H](C)[C@H](CN(C)C(=O)Nc2ccc(C(F)(F)F)cc2)Oc2ccc(NC(=O)Nc3ccc(C(F)(F)F)cc3)cc2CC1=O	/	/	/	/	/	-3
CN(Cc1cnn(-c2ccccc2)c1)C(=O)c1cccc(S(=O)(=O)N(C)c2ccccc2)c1	/	17	/	/	/	16
C[C@@H]1CN([C@@H](C)CO)C(=O)Cc2cc(NC(=O)Nc3ccc(C(F)(F)F)cc3)ccc2O[C@H]1CN(C)Cc1ccc(Cl)c(Cl)c1	/	/	/	/	/	104*
COc1cccc(CNC(=O)C[C@H]2C=C[C@@H](NC(=O)C3CCC3)[C@@H](CO)O2)c1	/	/	/	/	/	9
Cc1ccc(S(=O)(=O)Nc2cccc3c2O[C@@H](CN(C)Cc2ccc(Oc4ccccc4)cc2)[C@@H](C)CN([C@H](C)CO)C3=O)cc1	/	/	/	/	/	90*
C[C@@H]1CN([C@@H](C)CO)C(=O)Cc2cc(NC(=O)Nc3ccc(C(F)(F)F)cc3)ccc2O[C@@H]1CN(C)Cc1ccc(-c2ccccc2)cc1	/	/	/	/	/	9
COc1ccc(Oc2nc3c(c(=O)n(C)c(=O)n3C)n2Cc2cccc(OC)c2)cc1	19	2	-3	16	-6	/
CN(C)C(=O)c1ccc(-c2cccc(-c3nc(C(=O)NC4CCCC4)cc4c3[C@H](CCO)N([S@@](=O)C(C)(C)C)C4)c2)cc1	/	/	/	/	/	18
COc1ccccc1S(=O)(=O)N(C)C[C@@H]1Oc2cc(C#CCC3CCCC3)ccc2S(=O)(=O)N([C@@H](C)CO)C[C@@H]1C	/	/	/	/	/	76*
C[C@@H]1CCCCO[C@H](CN(C)S(=O)(=O)c2ccc(F)cc2)[C@@H](C)CN([C@@H](C)CO)C(=O)c2cc(N(C)C)ccc2O1	/	/	/	/	/	33
COc1ccccc1-c1ccc([C@@H]2[C@@H]3CN(S(=O)(=O)c4ccc(-c5ccccc5)cc4)C[C@H]2N3)cc1	/	/	/	/	/	107*
COc1ccc(-c2csc(NC(C)c3nc4cc(Cl)c(N5CCCCC5)cc4n3CCOCCO)n2)cc1 (stereo not drawn)	31	23	-3	7	-2	4
COc1ccc(-c2cc(C3CCN(c4cc(Cl)nc(N)n4)CC3)[nH]n2)cc1	18	67	7	23	13	/
Fc1ccc(CSc2ccc(-c3ccco3)nn2)cc1	-55	-76	/	-74	-2	131*
SMILES	Mdm2 MdmX PPI	Shn3 3UTR inh	CSC inhib	Gli-Sufu block	Beta cell apopt	PAX8 inh HTS
C[C@H](CO)N1C[C@H](C)[C@H](CN(C)C(=O)Nc2ccc3c(c2)OCO3)Oc2ccc(NC(=O)Cc3cn(C)c4ccccc34)cc2CC1=O	/	/	/	/	/	-20
O=C(N/N=C/c1ccccc1[N+](=O)[O-])c1ccc2c(c1)OCCO2	-129	15	25	-50	2	12
CC1CN(S(=O)(=O)c2ccc(C(=O)NCCCn3ccnc3)cc2)CC(C)O1 (stereo not drawn)	-19	4	67	15	113*	13
Cc1nc(SCC(=O)Nc2cc(C)on2)c2c(=O)n(C)c(=O)n(C)c2n1	1	-45	-7	1	3	8
C[C@@H]1CCCCO[C@@H](CN(C)Cc2ccc(C(F)(F)F)cc2)[C@H](C)CN([C@H](C)CO)C(=O)c2cc(NC(=O)Nc3ccc(F)cc3)ccc2O1	/	/	/	/	/	69*
COc1cc(NC(=S)NCCCN2CCOCC2)cc(OC)c1OC	-17	5	-13	-4	0	18
Cc1nn(-c2ccccc2)c(N2CCCC2)c1C=O	25	7	-13	-5	-9	-16
Oc1ccc(C[C@H]2CNC(=S)N2CC2CCCN2C[C@H](Cc2ccccc2)N2C[C@H](Cc3ccc(O)cc3)N(CCc3ccccc3)C2=S)cc1 (stereo partly drawn)	/	29	/	25	/	91*
COc1cc(OC)nc(-n2ncc(Br)c(Br)c2=O)n1	/	97*	107*	36	99*	108*
C[C@H](CO)N1C[C@H](C)[C@H](CN(C)Cc2ccccc2)OCCCC[C@H](C)Oc2ccc(NS(=O)(=O)c3ccc(Cl)cc3)cc2C1=O	/	/	/	/	/	66*
C[C@@H]1CCCCO[C@@H](CN(C)Cc2ccc(C(F)(F)F)cc2)[C@H](C)CN([C@H](C)CO)C(=O)c2cc(NC(=O)Nc3ccc(C(F)(F)F)cc3)ccc2O1	/	/	/	/	/	69*
O=C(Nc1ccc(Cl)c(Cl)c1)N1CCSC1c1ccco1 (stereo not drawn)	18	26	40	16	103*	-10
COc1ccccc1C#Cc1ccc([C@H]2[C@@H](CO)N(C(=O)C3CCCCC3)[C@H]2C#N)cc1	/	/	/	/	/	90*
Cc1ccccc1C(=O)N1CCN(c2ccc(NC(=O)c3cccnc3)cc2)CC1	17	7	-3	-4	75*	-1
O=C(Cc1ccccc1)c1ccccc1C(=O)N1CCCCC1	4	-8	-4	20	-1	108*
O=C1CC(c2ccc(F)cc2)CC2=C1C=Nc1ccccc1N2 (stereo not drawn)	32	24	103*	22	-3	21
C[C@@H]1CCCCO[C@H](CN(C)Cc2ccc3c(c2)OCO3)[C@H](C)CN([C@H](C)CO)C(=O)c2cc(NC(=O)Nc3ccc(C(F)(F)F)cc3)ccc2O1	/	/	/	/	/	-22
CCN(Cc1cc2ccccc2[nH]c1=O)C(=O)C1CCCCC1	11	14	2	-2	1	19
O=C(C[C@@H]1CC[C@H]2[C@@H](COC[C@H](O)CN2Cc2ccc(Oc3ccccc3)cc2)O1)N1CCN(c2ccccc2)CC1	/	/	/	/	/	64*
C[C@@H]1CCCCO[C@H](CN(C)C(=O)Cc2ccccc2)[C@H](C)CN([C@H](C)CO)C(=O)c2cc(NS(=O)(=O)c3ccc(Cl)cc3)ccc2O1	/	/	/	/	/	44

High-throughput results (PubChem BioAssay)
